Where “and” joins values, the source holds several entries; their conditions need not be identical. Identical values can stand only once. Inconclusive results are not listed. Calls of active or inactive are those of the source. Calls come from the whole dose curve; as a rule, active = well fitted curve in the direction sought with a large enough effect in the repeat runs; inconclusive = weak or mixed curves; inactive = no such curve, though single readings can be large; an effect the other way counts as inactive or inconclusive.
Assays:
[1] = qHTS RealTime-Glo MT Cell Viability Assay in HepG2 cells - 40 hour (AID 1224870); note: nearly all actives have a fitted effect of over 50% in size
Method in brief: (§1)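 HepG2 cells mixed with RealTime-Glo MT reagents (NanoLuc plus cell-permeant prosubstrate) were seeded at 600 cells/well, incubated 5 h at 37 C/5% CO2, then pinned with compounds in DMSO; nonlytic luminescence tracked viability during 40 h treatment.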

[2] = A CellTox Green Cytotoxicity Assay to monitor cytotoxicity in HEK293 cells - 40 hour (AID 1224871); note: nearly all actives have a fitted effect of over 45% in size
Method in brief: (§2)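 Cytotoxicity was tracked continuously in HEK293 cells by a DNA-binding dye excluded from viable cells. Compounds were transferred in DMSO 5 h after seeding; fluorescence was recorded at intervals up to 40 h.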

[3] = qHTS RealTime-Glo MT Cell Viability Assay in HEK293 cells - 16 hour (AID 1224872); note: top concentration of the series differs between compounds; nearly all actives have a fitted effect of over 50% in size
Method in brief: (§3)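 Reads taken at 0, 8, 16, 24, 32 and 40 h from the same wells. HEK293 cells (600/well) carried RealTime-Glo reagents from seeding, with compound added after a 5 h settle at 37 C.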

[4] = qHTS RealTime-Glo MT Cell Viability Assay in HepG2 cells - 8 hour (AID 1224873); note: nearly all actives have a fitted effect of over 55% in size
Method in brief: as §1

[5] = qHTS RealTime-Glo MT Cell Viability Assay in HEK293 cells - 40 hour (AID 1224874); conditions: RealTime-Glo luminescence; max response: active compounds read low; note: nearly all actives have a fitted effect of over 50% in size
Method in brief: (§4)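 Nonlytic bioluminescent viability monitoring. HEK293 at 600 cells/well with reagent; 5 h settle; compound transfer by pintool; plates held at 37 C and read at set time points.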

[6] = A CellTox Green Cytotoxicity Assay to monitor cytotoxicity in HEK293 cells - 24 hour (AID 1224875); note: series mostly up to about 77 µM; nearly all actives have a fitted effect of over 45% in size
Method in brief: as §2

[7] = A CellTox Green Cytotoxicity Assay to monitor cytotoxicity in HepG2 cells - 16 hour (AID 1224876); note: nearly all actives have a fitted effect of over 45% in size
Method in brief: (§5)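 Real-time, homogeneous cytotoxicity readout: dead-cell DNA staining by CellTox Green in HepG2 monolayers, fluorescence measured at timed intervals up to 40 h of continuous compound exposure.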

[8] = qHTS RealTime-Glo MT Cell Viability Assay in HepG2 cells - 32 hour (AID 1224877); note: nearly all actives have a fitted effect of over 55% in size
Method in brief: (§6)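 HepG2 suspension premixed with RealTime-Glo reagents is plated at 600 cells per well and left 5 h at 37 C/5% CO2. Compounds in DMSO then go in, and bioluminescence reflecting viable cell number is recorded over 40 h.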

[9] = A CellTox Green Cytotoxicity Assay to monitor cytotoxicity in HepG2 cells - 24 hour (AID 1224878); note: nearly all actives have a fitted effect of over 45% in size
Method in brief: as §5

[10] = A CellTox Green Cytotoxicity Assay to monitor cytotoxicity in HepG2 cells - 40 hour (AID 1224879); note: nearly all actives have a fitted effect of over 40% in size
Method in brief: as §5

[11] = qHTS RealTime-Glo MT Cell Viability Assay in HEK293 cells - 0 hour (AID 1224880)
Method in brief: as §4

[12] = A CellTox Green Cytotoxicity Assay to monitor cytotoxicity in HEK293 cells - 32 hour (AID 1224881); note: nearly all actives have a fitted effect of over 40% in size
Method in brief: as §2

[13] = A CellTox Green Cytotoxicity Assay to monitor cytotoxicity in HepG2 cells - 0 hour (AID 1224882); note: nearly all actives have a fitted effect of over 35% in size
Method in brief: as §5

[14] = A CellTox Green Cytotoxicity Assay to monitor cytotoxicity in HepG2 cells - 32 hour (AID 1224883); note: nearly all actives have a fitted effect of over 50% in size
Method in brief: as §5

[15] = A CellTox Green Cytotoxicity Assay to monitor cytotoxicity in HEK293 cells - 8 hour (AID 1224884); note: nearly all actives have a fitted effect of over 35% in size
Method in brief: as §2

[16] = qHTS RealTime-Glo MT Cell Viability Assay in HepG2 cells - 16 hour (AID 1224885); note: nearly all actives have a fitted effect of over 50% in size
Method in brief: as §6

[17] = qHTS RealTime-Glo MT Cell Viability Assay in HEK293 cells - 24 hour (AID 1224886)
Method in brief: as §3

[18] = qHTS RealTime-Glo MT Cell Viability Assay in HEK293 cells - 8 hour (AID 1224887)
Method in brief: as §4

[19] = A CellTox Green Cytotoxicity Assay to monitor cytotoxicity in HEK293 cells - 16 hour (AID 1224888); note: nearly all actives have a fitted effect of over 35% in size
Method in brief: as §2

[20] = qHTS RealTime-Glo MT Cell Viability Assay in HepG2 cells - 0 hour (AID 1224889); note: nearly all actives have a fitted effect of over 50% in size
Method in brief: as §6
% is set by controls: 0 for no effect and ±100 for the full control effect.

CSc1nnc(C(C)(C)C)c(=O)n1N
inactive: outcome [1] | Potency [2] | outcome [3] | outcome [4] | max response [5] -23.1% and -14.9% | Potency [6] | Potency [7] | outcome [8] | Potency [9] | Potency [10] | outcome [11] | Potency [12] | Potency [13] | Potency [14] | Potency [15] | outcome [16] | outcome [17] | outcome [18] | Potency [19] | outcome [20]

Oc1c(Br)cc(Br)cc1Br
inactive: outcome [1] | Potency [2] | outcome [3] | outcome [4] | max response [5] -1.22% | Potency [6] | Potency [7] | outcome [8] | Potency [9] | Potency [10] | outcome [11] | Potency [12] | Potency [13] | Potency [14] | Potency [15] | outcome [17] | outcome [18] | Potency [19] | outcome [20]

FC(F)(F)c1ccc(Cl)cc1
inactive: outcome [1] | Potency [2] | outcome [3] | outcome [4] | max response [5] 3.01% and 8.11% | Potency [6] | Potency [7] | outcome [8] | Potency [9] | Potency [10] | outcome [11] | Potency [12] | Potency [13] | Potency [15] | outcome [16] | outcome [17] | outcome [18] | Potency [19] | outcome [20]

CNCC(O)c1ccc(O)cc1 (centres undefined)
inactive: outcome [1] | Potency [2] | outcome [3] | outcome [4] | max response [5] 4.3% and -3.08% | Potency [6] | Potency [7] | outcome [8] | Potency [9] | Potency [10] | outcome [11] | Potency [12] | Potency [13] | Potency [14] | Potency [15] | outcome [17] | outcome [18] | Potency [19] | outcome [20]

Cl[C@H]1OCCO[C@@H]1Cl
inactive: outcome [1] | Potency [2] | outcome [3] | outcome [4] | max response [5] 9.41% and 3.91% | Potency [6] | Potency [7] | outcome [8] | Potency [9] | Potency [10] | outcome [11] | Potency [12] | Potency [13] | Potency [14] | Potency [15] | outcome [17] | outcome [18] | Potency [19] | outcome [20]

O=C(O)c1cc(Oc2ccc(C(F)(F)F)cc2Cl)ccc1[N+](=O)[O-]
inactive: outcome [1] | Potency [2] | outcome [3] | outcome [4] | max response [5] 3.72% [middle of 4 runs] | Potency [6] | Potency [7] | outcome [8] | Potency [9] | Potency [10] | outcome [11] | Potency [12] | Potency [13] | Potency [14] | Potency [15] | outcome [17] | outcome [18] | Potency [19] | outcome [20]

CCNc1nc(Cl)nc(NC(C)C)n1
inactive: outcome [1] | Potency [2] | outcome [3] | outcome [4] | max response [5] 2.47% and -5.57% | Potency [6] | Potency [7] | outcome [8] | Potency [9] | Potency [10] | outcome [11] | Potency [12] | Potency [13] | Potency [15] | outcome [16] | outcome [17] | outcome [18] | Potency [19] | outcome [20]

COP(=S)(OC)SCN1C(=O)c2ccccc2C1=O
inactive: outcome [1] | Potency [2] | outcome [3] | outcome [4] | max response [5] 11.4% and 4.29% and 1.87% | Potency [6] | Potency [7] | outcome [8] | Potency [9] | Potency [10] | outcome [11] | Potency [12] | Potency [13] | Potency [15] | outcome [16] | outcome [17] | outcome [18] | Potency [19] | outcome [20]

O=C/C=C/c1ccccc1
inactive: outcome [1] | Potency [2] | outcome [3] | outcome [4] | max response [5] -0.971% and 11.8% and 2.22% | Potency [6] | Potency [7] | outcome [8] | Potency [9] | Potency [10] | outcome [11] | Potency [12] | Potency [13] | Potency [14] | Potency [15] | outcome [17] | outcome [18] | Potency [19] | outcome [20]

CCCOC(=O)c1ccccc1C(=O)OCCC
inactive: outcome [1] | Potency [2] | outcome [3] | outcome [4] | max response [5] 0.157% and 0.878% | Potency [6] | Potency [7] | outcome [8] | Potency [9] | Potency [10] | outcome [11] | Potency [12] | Potency [13] | Potency [14] | Potency [15] | outcome [16] | outcome [17] | outcome [18] | Potency [19] | outcome [20]

C[C@H]1C(=O)O[C@@H]2CCN3CC=C(COC(=O)[C@](C)(O)[C@]1(C)O)[C@H]23
inactive: outcome [1] | Potency [2] | outcome [3] | outcome [4] | max response [5] -22.4% and -7.52% and -7.78% | Potency [6] | Potency [7] | outcome [8] | Potency [9] | Potency [10] | outcome [11] | Potency [12] | Potency [13] | Potency [15] | outcome [16] | outcome [17] | outcome [18] | Potency [19] | outcome [20]

c1ccc2c(c1)CCCC2
inactive: outcome [1] | Potency [2] | outcome [3] | outcome [4] | max response [5] 1.92% and 10.6% | Potency [6] | Potency [7] | outcome [8] | Potency [9] | Potency [10] | outcome [11] | Potency [12] | Potency [13] | Potency [15] | outcome [17] | outcome [18] | Potency [19] | outcome [20]

— PubChem BioAssay (Tox21)
